# Reference: ChEMBL document CHEMBL1157539, “Thousands of chemical starting points for antimalarial lead identification” (Nature, 2010)
# Columns and labels:
# Format in all cases: functional
# Plasmodium falciparum [1] = experiment: GSK_TCMDC: Inhibition of Plasmodium falciparum 3D7 in whole red blood cells, using parasite LDH activity as an index of growth. Test compounds present at 2uM
# Plasmodium falciparum [2] = experiment: GSK_TCMDC: Inhibition of Plasmodium falciparum Dd2 in whole red blood cells, using parasite LDH activity as an index of growth. Test compounds present at 2uM
# HepG2 = experiment: GSK_TCMDC: Percent inhibition of human HepG2 cell line. Test compounds present at 10uM.
Structure (SMILES),Inhibition (Plasmodium falciparum [1]) [%],Inhibition (Plasmodium falciparum [2]) [%],Inhibition (HepG2) [%]
CCCOc1ccc(C(F)(F)F)cc1NC(=O)c1nc2nc(C)cc(C)n2n1,90,88,7
Cc1cc(N2CCCC2)nc(Nc2ccc(NC(=O)c3cccc(F)c3)cc2)n1,97,28,39
Cc1cccc2nc(-c3ccc(-c4cccc(CNCCN(C)C)c4)cc3)[nH]c12.O=C(O)C(F)(F)F,100,98,6
O=C(NC1CC1)c1ccc2cc(C(=O)N3Cc4ccccc4C(c4ccccc4)C3)ccc2c1 (stereo not drawn),97,64,0
Cl.NC1=NC(c2ccccc2)N(c2ccc(Cl)c(Cl)c2)C(N)=N1 (stereo not drawn),94,0,13
COc1ccc(/N=[N+](\[O-])c2ccccc2/[N+]([O-])=N/c2ccc(OC)cc2)cc1,84,29,13
CCC(=O)c1c(C)n(-c2ncnc3c2nc(C)n3-c2ccc(C)cc2C)c2ccccc12,96,78,0
Cc1cccc2nc(-c3ccc(-c4cccc(NC(=O)NCc5ccc(F)cc5)c4)cc3)[nH]c12,100,100,82
O=C(Nc1ccccc1Cl)N(Cc1cc(Cl)cc(Cl)c1)CC(O)COc1ccc(Cl)c(F)c1 (stereo not drawn),93,17,0
COc1ccc(Nc2ccnc3cc4ccccc4cc23)cc1.Cl,100,73,32
Clc1cccc(C=NNc2nc(=Nc3ccccc3)[nH]c(=Nc3ccccc3)[nH]2)c1,92,15,0
